Screening results: PubChem, Sanford-Burnham Center for Chemical Genomics
In the library only some 4% were active in any assay of this set; here they are far more common.
CF NFkB block = cystic fibrosis NF-kB activation inhibition; inhibition, % at 5 µM; 0.86% of 360,000 active; KKLEB NF-kB-GFP reporter, PAF-induced, GFP fluorescence overnight; AID 588850;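 active means at least 50% inhibition at 5 µM, scaled per plate between neutral and stimulator controls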;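 further: PAF is a Pseudomonas aeruginosa culture filtrate used as stimulus; plate controls were PAF-stimulated DMSO wells for no effect and unstimulated DMSO wells for full effect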
Peg3 prom inh-1 = inhibitors of Peg3 promoter; HeLa PEG-Prom luciferase reporter, luminescence, overnight; inhibition, % at 20 µM; 1.7% of 360,000 active; AID 588405;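 active means inhibition of at least 50% at 20 µM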
TWEAK Fn14 block = inhibitors of TWEAK-Fn14 interaction signaling. TWEAK-stimulated Fn14 reporter cells, luciferase luminescence, 8 h. AID 1159606. inhibition, % at 10 µM. 2% of 360,000 active; in the data active means inhibition above about 50%
KKLEB cytotox = reduces viability of KKLEB cystic fibrosis airway cells; KKLEB CF airway cells viability, ATPlite luminescence, overnight; stronger effect = lower value; cells stimulated with P. aeruginosa culture filtrate; 0.36% of 360,000 active; AID 602141; activity change (cytotoxicity), % at 5 µM;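 active means corrected activity change at or below -50% at 5 µM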
HIF-2a block = inhibitors of HIF-2a. 786-0 RCC cells HIF-2a reporter, luciferase luminescence, overnight. inhibition, % at 18.8 µM. 0.72% of 360,000 active. AID 624352;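 active means inhibition of the luminescence signal of 40% or more relative to plate controls, in a single-dose primary screen at 18.75 µM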
TROY signal inh = blocks TROY-dependent signaling in reporter cells. 0.98% of 360,000 active. inhibition, % at 10 µM. Q293 LMP1-TROYcd NF-kB luciferase reporter, 4 h;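 active means compounds whose plate-normalised and pattern-corrected inhibition of the luciferase reporter signal at the single screening dose is 50% or more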
Peg3 prom inh-2 = Peg3 promoter inhibition confirmation | 84% of 1,300 active | HeLa PEG-Prom luciferase reporter, luminescence, overnight | shares compounds with Peg3 prom inh-1 | inhibition, % at 20 µM;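 active means at 20 µM dose, 40% or more inhibition averaged across four replicates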
CF NFkB conf = CF NF-kB inhibition confirmation, single concentration; shares compounds with CF NFkB block; KKLEB CF airway cells, PAF-induced NF-kB-GFP fluorescence, overnight; inhibition, % at 5 µM; 64% of 1,300 active; AID 602472; in the data active means inhibition above about 40%;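 further: stimulus PAF is a Pseudomonas aeruginosa filtrate and not platelet activating factor; plate controls were DMSO wells with stimulus for no effect and unstimulated DMSO wells for full effect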
Mdm2 MdmX conf = confirmation of inhibitors of human Mdm2/MdmX interaction, set 2 | 99% of 740 active | AID 504601 | shares compounds with HIF-2a block | inhibition, % at 8 µM | SaOS-2 split-luciferase Mdm2/MdmX complementation, luminescence;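 active means mean inhibition of the luminescence signal across two replicates at or above 26 percent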
Target sequence (O15151 whole entry, looked up): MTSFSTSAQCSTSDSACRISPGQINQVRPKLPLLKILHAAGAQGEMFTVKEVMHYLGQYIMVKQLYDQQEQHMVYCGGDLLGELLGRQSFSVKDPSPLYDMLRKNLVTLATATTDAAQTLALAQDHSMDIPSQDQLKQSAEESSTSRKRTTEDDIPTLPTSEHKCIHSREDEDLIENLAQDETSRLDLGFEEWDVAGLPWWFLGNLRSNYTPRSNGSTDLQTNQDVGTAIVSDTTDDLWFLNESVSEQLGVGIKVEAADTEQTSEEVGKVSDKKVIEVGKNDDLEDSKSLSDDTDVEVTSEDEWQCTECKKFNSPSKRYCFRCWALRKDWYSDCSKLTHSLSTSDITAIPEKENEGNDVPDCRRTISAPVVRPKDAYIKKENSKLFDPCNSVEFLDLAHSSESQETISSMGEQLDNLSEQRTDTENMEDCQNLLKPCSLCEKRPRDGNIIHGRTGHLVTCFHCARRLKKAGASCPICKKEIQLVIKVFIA
Target sequence (Q00987 whole entry, looked up): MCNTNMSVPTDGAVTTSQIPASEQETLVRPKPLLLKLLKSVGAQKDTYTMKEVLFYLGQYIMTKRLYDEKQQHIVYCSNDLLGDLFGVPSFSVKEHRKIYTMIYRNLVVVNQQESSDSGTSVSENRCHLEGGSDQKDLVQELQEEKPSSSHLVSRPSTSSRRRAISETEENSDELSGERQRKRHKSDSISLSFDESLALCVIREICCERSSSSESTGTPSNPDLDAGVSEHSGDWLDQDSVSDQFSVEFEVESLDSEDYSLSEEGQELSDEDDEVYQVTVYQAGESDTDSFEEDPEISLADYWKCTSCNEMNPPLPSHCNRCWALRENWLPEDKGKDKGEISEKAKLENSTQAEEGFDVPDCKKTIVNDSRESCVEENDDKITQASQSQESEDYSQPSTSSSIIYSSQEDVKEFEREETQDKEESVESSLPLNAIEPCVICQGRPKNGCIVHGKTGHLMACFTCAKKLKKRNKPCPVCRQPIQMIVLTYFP
HIF-2a inh conf = confirmation of HIF-2a inhibitors; shares compounds with HIF-2a block; 786-0 RCC cells, HIF-2a luciferase reporter luminescence, overnight; inhibition, % at 18.8 µM; 56% of 1,800 active; AID 651580;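 active means mean inhibition across four replicates of at least 40 percent at the single tested concentration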
HIF-1a counter = HIF-1a inhibition counter-screen for HIF-2a hits | MiaPaCa-2 HIF-1a luciferase reporter, desferoxamine, overnight | inhibition, % at 18.8 µM | shares compounds with HIF-2a block | 72% of 1,800 active;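 active means mean inhibition of the reporter signal across four replicates at the single tested dose of 50% or more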
The depositor's hits bear a star; nt = no result shown.

SMILES	CF NFkB block	Peg3 prom inh-1	TWEAK Fn14 block	KKLEB cytotox	HIF-2a block	TROY signal inh	Peg3 prom inh-2	HIF-2a inh conf	HIF-1a counter	others
Cc1ccc(C(=O)O/N=C(\N)c2ccccn2)cc1	9.3	106.5*	103.0*	-22.0	62.1*	84.4*	76.8*	nt	nt	Mdm2 MdmX conf=49.0*
Cn1nnnc1Sc1ncnc2scc(-c3cccc4ccccc34)c12	47.5	98.4*	60.2*	-42.6	53.0*	29.3	97.4*	68.0*	105.0*
Cc1onc(-c2ccccc2)c1C(=O)Nc1nc2c(s1)CCCC2	-3.3	-29.6	5.5	-6.1	-103.3	32.0	nt	nt	nt
CC(C)(C)c1cc(C(=O)NN)n(Cc2ccc(F)cc2)n1	9.0	4.9	0.5	-14.6	13.0	3.3	nt	nt	nt
COc1ccc(N=Nc2cc(C)ccc2O)cc1	-6.3	-275.9	23.2	-19.7	-303.7	-18.0	nt	nt	nt
CN(C)c1c([N+](=O)[O-])cc(N2C(=O)C=CC2=O)cc1[N+](=O)[O-]	-13.3	104.0*	6.1	9.6	93.7*	19.0	95.7*	56.7*	3.4
Cc1ccc2nc(NC(=O)c3ccccn3)sc2c1	-5.1	106.2*	98.1*	-67.2*	80.2*	86.1*	96.3*	88.7*	79.5*	Mdm2 MdmX conf=101.7*
NC(=O)c1nsc(C(=O)N(c2ccccc2F)C(C(=O)NCc2ccc(F)cc2)c2ccc(O)cc2)c1N (configuration not stated)	93.7*	58.4*	36.4	-34.1	19.1	15.9	60.2*	nt	nt	CF NFkB conf=107.5*
O=C(Nc1ccc(Cl)c(Cl)c1)c1ccc2c(c1)OCO2	16.3	-313.1	23.1	8.0	-224.7	-13.3	nt	nt	nt
Cc1ccc(S(=O)(=O)Nc2ccc(O)c3ncccc23)cc1	12.0	16.6	0.8	-4.6	19.6	15.3	nt	nt	nt
Nc1ccc2c(c1)OC1(CCCC1)O2	13.8	77.3*	90.1*	11.3	51.8*	67.9*	55.6*	18.8	78.7*	Mdm2 MdmX conf=31.3*
COCCn1c(C)cc(C(=O)CSc2nnc3ccccn23)c1C	7.2	63.5*	-13.0	-7.2	44.4*	26.1	54.3*	76.4*	49.4
Cc1nc(SCC(=O)Nc2nc3ccccc3s2)c(C#N)c(C)c1C	27.3	92.8*	106.8*	-48.9	89.0*	91.7*	90.1*	94.8*	104.8*	Mdm2 MdmX conf=101.2*
CCCc1cc(=O)[nH]c(SCC(=O)N(CC)Cc2ccccc2)n1	8.5	12.1	-0.5	2.6	6.8	9.1	nt	nt	nt
CCCN(CCC)Cc1c(C(=O)N/N=C/c2ccc(Br)cc2)nnn1-c1nonc1N	-4.9	30.0	-10.5	-4.3	9.6	49.3	nt	nt	nt
CCCCCCCCCCCCCCC(O)C[N+](C)(CCO)CCO (configuration not stated)	55.0*	70.3*	-50.2	-33.6	72.8*	-0.2	73.1*	39.3	83.9*	CF NFkB conf=55.9*
CC1=C(C(=O)N(C)C)C(c2cccc(Cl)c2)NC(=O)N1 (configuration not stated)	4.1	17.1	11.6	2.7	13.6	-2.2	nt	nt	nt
CCC1(O)C(=O)OCc2c1cc1n(c2=O)Cc2cc3cc(O)ccc3nc2-1 (configuration not stated)	83.9*	62.7*	70.4*	-27.3	52.2*	76.4*	52.0*	17.4	101.6*	CF NFkB conf=109.8*
CCOCCn1ccc2c(OCC(=O)Nc3ccc(OC)c(OC)c3)cccc2c1=O	0.2	17.4	9.3	-10.3	8.5	20.4	nt	nt	nt
Cc1ccc(S(=O)(=O)Nc2cccc3cccnc23)c([N+](=O)[O-])c1	67.6*	103.2*	98.7*	0.0	57.4*	79.2*	95.5*	74.7*	-215.9	CF NFkB conf=107.8*;Mdm2 MdmX conf=101.5*
Cc1ccccc1-c1nc(-c2ccccn2)no1	-31.4	63.3*	96.8*	-38.8	59.9*	81.2*	57.6*	72.9*	66.2*
C[n+]1c(-c2ccccc2)cc2c(=Cc3ccccc3)c3ccccc3n21	46.5	102.8*	73.9*	-28.7	61.2*	27.6	95.5*	93.0*	104.0*
O=C(c1cccc([N+](=O)[O-])c1)N1CCN(S(=O)(=O)/C=C/c2ccccc2)CC1	37.7	0.8	-1.8	-17.3	2.4	18.9	nt	nt	nt
OCC1(CCCc2ccccc2)CCN(C2CCSCC2)CC1	12.7	-0.9	-1.0	-10.8	13.3	-1.6	nt	nt	nt
C(=NNc1ccc2ccccc2n1)c1ccccn1	13.1	76.3*	100.6*	-52.2*	69.1*	83.2*	78.0*	80.8*	-12.2
SMILES	CF NFkB block	Peg3 prom inh-1	TWEAK Fn14 block	KKLEB cytotox	HIF-2a block	TROY signal inh	Peg3 prom inh-2	HIF-2a inh conf	HIF-1a counter	others
CCOC(=O)Cn1nc(C)c(NC(=O)CCc2ccccc2)c1C	-2.1	13.6	0.1	16.7	20.6	-5.5	nt	nt	nt
COc1cccc(CNC(=S)Nc2ccc3c(c2)c(=O)n(C)n3Cc2ccccc2)c1	-8.8	1.9	15.0	9.9	-10.1	21.4	nt	nt	nt
CCCC(=O)NC(c1ccccc1Cl)c1ccc2cccnc2c1O (configuration not stated)	12.7	52.9*	4.0	-7.8	4.2	1.9	61.9*	nt	nt	Mdm2 MdmX conf=91.5*
CCSc1nc2ccccc2n1C(=O)/C=C\c1ccc(OC)c(OC)c1	82.2*	105.6*	91.0*	2.6	86.2*	35.9	94.2*	31.1	102.7*	Mdm2 MdmX conf=101.7*
Cn1nnnc1Sc1ncnc2scc(-c3ccc4c(c3)OCO4)c12	47.9	75.5*	58.2*	-21.6	62.8*	13.4	77.5*	40.0	77.5*
COc1cc2cnc(-c3ccccc3)c(-c3cccc(C(F)(F)F)c3)c2cc1OC	39.2	43.3	21.0	-2.9	-37.5	4.9	nt	nt	nt
Cc1nc(NC(=O)c2ccco2)sc1-c1csc(Nc2ccc(Cl)cc2)n1	37.7	35.2	17.5	-3.2	6.2	-14.6	nt	nt	nt
C[C@@]12C(C[C@H](O)[C@@]34C[C@@H](CCC13)[C@@H](CO)C4=O)[C@](C)(C(=O)O)CC[C@@H]2O (some centres not stated)	22.1	-9.2	16.3	-1.2	5.7	16.0	nt	nt	nt
CCCCCOc1ccc(CN2CCOCC2)cc1Cl	-17.1	-230.7	-2.6	9.0	-185.2	15.8	nt	nt	nt
Fc1ccc(-c2nnc(NC3=NCCCCC3)o2)cc1	5.6	81.5*	99.4*	-9.7	67.3*	77.2*	56.8*	75.4*	66.2*
CC(=O)c1cccc(-c2csc3ncnc(Sc4nnnn4C)c23)c1	71.1*	87.5*	75.4*	-4.6	49.4*	19.5	85.2*	44.3*	98.7*	CF NFkB conf=28.4
